Shiga inhibitor: blocks Shiga toxin action in Vero cells; Vero cells, Shiga toxin protein synthesis inhibition reporter; inhibition, % at 38.7 µM; 9.2% of 290,000 active; AID 2315; in the data active means inhibition mostly above about 28%, no sharp cut-off; inactive means mostly below about 43%; further: 0% is about no effect
CHX counter: counter-screen for Shiga toxin inhibitors: cycloheximide protein synthesis inhibition; 12% of 300,000 active; cell reporter, cycloheximide protein synthesis inhibition counterscreen; max response, %; in the data active means max response mostly above about 13%, no sharp cut-off; inactive means mostly below about 14%; further: read at 38.3 µM for the half of the compounds with a filed dose; 0% is about no effect
LmPK inhibitor: LmPK (Leishmania mexicana) enzyme inhibition. purified LmPK, Kinase-Glo ATP luminescence, 1 h. Potency, µM (titrated, usually from 57.5 µM), for the others: top-dose activity change, negative = inhibition, hits mostly inhibitors. 0.37% of 290,000 active. AID 1721; further: potency means the concentration at half of the fitted maximal effect; on the % scale 0 is the no-effect control and ±100 the full control effect
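Purified LmPK (0.1 nM) converted ADP (0.1 mM) to ATP with PEP (0.5 mM) in imidazole buffer pH 7.2 with KCl and MgCl2, 1 h at room temperature. ATP was read by Kinase-Glo luminescence; data normalized to uninhibited and no-enzyme controls.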
Giardia FBPA inh: blocks Giardia fructose-bisphosphate aldolase activity | A8B2U2 | purified Giardia FBPA | Potency, µM (series often up to 59.6 µM), without a hit: top-dose activity, negative = inhibition, most hits filed as inhibitors | 0.71% of 290,000 active | AID 2451; further: potency means the concentration at half of the fitted maximal effect; on the % scale 0 is the no-effect control and ±100 the full control effect; nearly all actives have a fitted effect of over 55% in size
Target sequence (A8B2U2 whole entry, looked up): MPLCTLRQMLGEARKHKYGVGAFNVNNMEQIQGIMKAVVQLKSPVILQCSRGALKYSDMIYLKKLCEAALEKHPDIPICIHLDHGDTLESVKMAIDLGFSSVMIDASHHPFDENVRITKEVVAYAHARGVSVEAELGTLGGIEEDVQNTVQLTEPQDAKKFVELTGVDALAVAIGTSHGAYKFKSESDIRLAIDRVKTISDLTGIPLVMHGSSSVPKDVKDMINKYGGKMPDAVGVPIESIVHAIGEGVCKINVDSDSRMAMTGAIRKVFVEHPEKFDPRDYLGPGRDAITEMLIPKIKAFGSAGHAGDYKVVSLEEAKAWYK
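Giardia FBPA (40 nM reagent) was preincubated 10 min at RT with compound (up to 57.5 uM final), then substrate plus GAPDH/TPI/NAD/arsenate coupling system with diaphorase/resazurin was added; resorufin fluorescence (525/598 nm) was read after 20 min.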
NS1 function inh: blocks influenza NS1 protein function; Potency, µM (series often up to 46.1 µM), for inactives: top-dose activity, positive = more growth; 0.4% of 270,000 active; AID 2326; calls by dose curve; further: potency means the concentration at half of the fitted maximal effect; actives are rising curves; nearly all actives have a fitted effect of over 50% in size
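S. cerevisiae expressing influenza A NS1, grown in glucose, washed, then diluted 1:100 into pH 6.0 -URA galactose medium with 23 nl compound. Growth recovery read as OD600; NS1-free strain serves as control.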
Numbers without * were called inactive; [ ] = another dose, or the depositor's remark. Most compounds without a hit are left out; they make up all but 14% or so of the library. Unless noted, the call rests on the fitted dose curve; in most records, active means well fitted curve in the direction sought with a large enough effect; inconclusive means small, poorly fitted or top-dose-only effect, or another doubt; inactive means no such curve, though single readings can be large; an effect the other way counts as inactive or inconclusive.

`O=S1(=O)N=C(N(CCO)/N=C/c2ccc(Br)cc2)c2ccccc21` gave Shiga inhibitor 38.1, CHX counter -3.6, LmPK inhibitor 4.2%, Giardia FBPA inh -2.4% and NS1 function inh 0.2%.
Screening O=C(Nc1ccc(Cl)c(Cl)c1)OCc1cncs1 returned Shiga inhibitor 42.2*, CHX counter 38.9*, LmPK inhibitor 4.8%, Giardia FBPA inh 1.8% and NS1 function inh 2.9%.
`CN(C)c1ccc(N=Nc2ccccc2Br)cc1` gave Shiga inhibitor 37.0*, CHX counter 38.1*, LmPK inhibitor -9.1%, Giardia FBPA inh 1.9% and NS1 function inh -2.8%.
Screening c1ccc(Nc2nc3ccccc3o2)cc1 returned Shiga inhibitor 119.3*, CHX counter 33.2*, LmPK inhibitor 15.8µM*, Giardia FBPA inh -0.1% and NS1 function inh -55.5%.
For c1ccc(-c2csc(Nc3cccnc3)n2)cc1 the results were Shiga inhibitor 118.3*, CHX counter 53.7*, LmPK inhibitor 2.4%, Giardia FBPA inh 0.9% and NS1 function inh -3.3%.
`O=C(O)c1ccccc1C(=O)N1CC=C(c2ccccc2)CC1` gave Shiga inhibitor 71.9, CHX counter 26.9*, LmPK inhibitor 3.7%, Giardia FBPA inh -6.3% and NS1 function inh -1.5%.
`COC(=O)c1cn(Cc2cc(OC)ccc2OC)cc(F)c1=O` gave Shiga inhibitor -2.1, CHX counter -2.9, LmPK inhibitor -2.6%, Giardia FBPA inh 14.1% and NS1 function inh -4.0%.
Screening NC(=O)NC(=O)COC(=O)c1cccc(S(=O)(=O)N2CCCCCC2)c1 returned Shiga inhibitor -4.3, CHX counter -3.3, LmPK inhibitor 2.3%, Giardia FBPA inh -2.4% and NS1 function inh -7.4%.
`Cc1noc(C)c1C(=O)N1CCC2(CCCN(C(=O)Nc3cccc(C#N)c3)C2)CC1` gave Giardia FBPA inh 14.0%.
`S=C(Nc1ccc2nsnc2c1)NC1CCCCC1` gave Shiga inhibitor 88.0*, CHX counter 59.3*, LmPK inhibitor 2.3%, Giardia FBPA inh 1.77µM* and NS1 function inh -28.5%.
O=C(c1ccc(-c2ccc([N+](=O)[O-])cc2Cl)o1)N1CCOCC1 was read as Shiga inhibitor 56.9*, CHX counter 26.1*, LmPK inhibitor 0.4%, Giardia FBPA inh -2.5% and NS1 function inh -7.6%.
`CCn1cc(Br)c(C(=O)NN)n1` gave Shiga inhibitor 71.1, CHX counter 58.5*, LmPK inhibitor 3.5%, Giardia FBPA inh -3.1% and NS1 function inh -3.4%.
`COC(=O)C(C(C)=O)C(NC(=O)OC(C)(C)C)c1ccccc1` (stereo not drawn) gave Giardia FBPA inh 2.8%.
Screening CCOC(=O)c1ccccc1N/C=C/C(=O)c1cccs1 returned Shiga inhibitor 155.9*, CHX counter 74.1*, LmPK inhibitor -14.4%, Giardia FBPA inh -3.9% and NS1 function inh -21.4%.
For Cc1ccc(C2/C(=C(/O)c3cnn(-c4ccccc4)c3C)C(=O)C(=O)N2CCN2CCOCC2)o1 (stereo not drawn) the results were Shiga inhibitor 74.8*, CHX counter 56.3*, LmPK inhibitor 3.7%, Giardia FBPA inh -26.3% and NS1 function inh 1.2%.
COc1cccc(NC(=O)CCC2CCN(Cc3nccs3)CC2)c1 was read as Shiga inhibitor -8.4, CHX counter 6.3, LmPK inhibitor -1.0% and NS1 function inh 4.2%.
CCOC(=O)N1CCN(S(=O)(=O)c2ccc(C(=O)N(CCCN(C)C)c3nc4ccc(CC)cc4s3)cc2)CC1 was read as Shiga inhibitor 29.9, CHX counter 17.3*, LmPK inhibitor 6.9%, Giardia FBPA inh -9.6% and NS1 function inh 10.1%.
`COc1ccc(-c2nc(-c3ccccc3)oc2Nc2ccccc2C)cc1` gave Giardia FBPA inh -2.0%.
`Cc1ccsc1/C=N/NC(=O)C1CC(=O)N(c2ccccc2)C1` (stereo not drawn) gave Shiga inhibitor -8.7, CHX counter 4.8, LmPK inhibitor -0.4%, Giardia FBPA inh 0.0% and NS1 function inh -3.5%.
`Cc1ccc(NC(=O)N2CCc3ccccc3C2)cc1` gave Shiga inhibitor 57.8*, CHX counter 48.0*, LmPK inhibitor 1.4%, Giardia FBPA inh -16.9% and NS1 function inh -51.7%.
CCOC(=O)c1ccc(N=NN(C)C)cc1 was read as Shiga inhibitor 90.8*, CHX counter 30.5*, LmPK inhibitor 2.0%, Giardia FBPA inh 3.3% and NS1 function inh -28.1%.
For COc1ccc(C(=O)NC(=S)Nc2ccc3[nH]c(=O)[nH]c3c2)c(OC)c1 the results were Shiga inhibitor 34.8, CHX counter 21.2*, LmPK inhibitor 0.8% and NS1 function inh -11.1%.
For CN(C)c1ccc(N=Nc2ccccc2C(=O)OCC(=O)N2CCCC2)cc1 the results were Shiga inhibitor 11.3, CHX counter 1.7, LmPK inhibitor -7.8%, Giardia FBPA inh 0.1% and NS1 function inh 5.6%.
`O=C(c1ccc(Cl)s1)N1CCN(c2nc3ccccc3s2)CC1` gave Shiga inhibitor 16.3, CHX counter -0.3, LmPK inhibitor -0.4%, Giardia FBPA inh 1.4% and NS1 function inh -76.2%.
`C[Si](C)(C)n1ccnc1` gave Shiga inhibitor -2.6, CHX counter -2.4, LmPK inhibitor -5.9%, Giardia FBPA inh inconclusive and NS1 function inh 22.2%.
Screening COc1ccc(S(=O)(=O)n2ccc(-c3ccc4c(c3)CCC(C)(C)O4)n2)cc1 returned Shiga inhibitor 19.2, CHX counter 2.7, LmPK inhibitor -0.5%, Giardia FBPA inh -1.6% and NS1 function inh 1.9%.
For C(=N\N1CCN(Cc2ccccc2)CC1)/c1ccc(-c2ccccc2)cc1 the results were Shiga inhibitor -3.0, CHX counter 1.0, LmPK inhibitor 0.4%, Giardia FBPA inh 0.7% and NS1 function inh 6.5%.
For O=C1C(=O)N(CCO)C(c2ccccc2[N+](=O)[O-])/C1=C(\O)c1ccccc1 (stereo not drawn) the results were Shiga inhibitor -4.7, CHX counter -4.7, LmPK inhibitor 1.3%, Giardia FBPA inh 1.1% and NS1 function inh -1.7%.
Screening CCC(=O)N1CCN(c2ccccc2NC(=S)NC(=O)c2ccco2)CC1 returned Shiga inhibitor -1.3, CHX counter -1.8, LmPK inhibitor 3.0% and NS1 function inh 12.0%.
For Cc1cc2ncn(/N=C/c3ccc4c(c3)OCO4)c2cc1C the results were Shiga inhibitor 76.3*, CHX counter 18.4*, LmPK inhibitor 2.3%, Giardia FBPA inh 15.2% and NS1 function inh 5.6%.
N#Cc1c(NC(=O)c2ccc(Cn3cc(Br)cn3)o2)sc2c1CCCCC2 was read as Shiga inhibitor 102.7, CHX counter 38.8*, LmPK inhibitor 3.5%, Giardia FBPA inh 3.7% and NS1 function inh -18.9%.
COC(=O)NC(CC(C)=O)c1ccc(F)cc1 (stereo not drawn) was read as Giardia FBPA inh -0.8%[12.9 µM].
`COc1cccc(-c2nccc(NC3CCNCC3)n2)c1` gave Giardia FBPA inh -10.1%.
